These results are taken from publication PMC3218832.

Some targets named below: RELARELA (p65 homodimer) (Homo sapiens, UniProt Q04206 1-307); p50p50 homodimer (Homo sapiens, UniProt P19838 7-356); RELB subunit;p50 subunit (Homo sapiens;Homo sapiens, UniProt Q01201;P19838 120-401;7-356).
Common to all, as to experiment: protein binding microarray; high values mean tight binding
Holding throughout (settings): dsDNA, one strand shown

For another assay, the target named is T1, p52p52 homodimer (Homo sapiens, UniProt Q00653 4-332).
T1 sequence: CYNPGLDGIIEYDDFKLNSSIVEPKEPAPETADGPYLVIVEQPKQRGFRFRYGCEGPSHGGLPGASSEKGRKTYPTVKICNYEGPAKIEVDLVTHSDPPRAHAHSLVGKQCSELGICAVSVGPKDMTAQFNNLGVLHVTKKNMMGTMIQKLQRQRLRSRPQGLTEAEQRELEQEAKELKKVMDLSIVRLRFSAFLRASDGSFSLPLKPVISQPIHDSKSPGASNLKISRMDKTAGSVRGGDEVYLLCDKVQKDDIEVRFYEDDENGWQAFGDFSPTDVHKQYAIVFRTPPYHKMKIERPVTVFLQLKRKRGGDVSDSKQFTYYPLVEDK

Assay [1] addresses RELA (p65) subunit of heterodimer;p50 subunit (Homo sapiens;Homo sapiens, UniProt Q04206;P19838 1-307;7-356).
Assay [2] has as its target RELA (p65) subunit of heterodimer;p52 subunit (Homo sapiens;Homo sapiens, UniProt Q04206;Q00653 1-307;4-332).
In the next assay the target is T2, RELB subunit;p52 subunit (Homo sapiens;Homo sapiens, UniProt Q01201;Q00653 120-401;4-332).
T2 sequence 1: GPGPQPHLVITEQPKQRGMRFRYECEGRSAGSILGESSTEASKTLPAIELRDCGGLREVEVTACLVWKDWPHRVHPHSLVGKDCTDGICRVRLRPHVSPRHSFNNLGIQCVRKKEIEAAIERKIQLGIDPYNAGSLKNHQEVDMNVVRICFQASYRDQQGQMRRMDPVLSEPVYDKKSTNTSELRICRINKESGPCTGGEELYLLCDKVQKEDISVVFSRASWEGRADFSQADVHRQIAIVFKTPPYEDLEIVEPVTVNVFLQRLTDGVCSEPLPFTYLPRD
T2 sequence 2: T1 sequence

The target of assay [3] is C-Rel subunit;p50 subunit (Homo sapiens;Homo sapiens, UniProt Q04864;P19838 1-285;7-356).
For assay [4], the target named is T3, C-Rel subunit;p52 subunit (Homo sapiens;Homo sapiens, UniProt Q04864;Q00653 1-285;4-332).
T3 sequence 1: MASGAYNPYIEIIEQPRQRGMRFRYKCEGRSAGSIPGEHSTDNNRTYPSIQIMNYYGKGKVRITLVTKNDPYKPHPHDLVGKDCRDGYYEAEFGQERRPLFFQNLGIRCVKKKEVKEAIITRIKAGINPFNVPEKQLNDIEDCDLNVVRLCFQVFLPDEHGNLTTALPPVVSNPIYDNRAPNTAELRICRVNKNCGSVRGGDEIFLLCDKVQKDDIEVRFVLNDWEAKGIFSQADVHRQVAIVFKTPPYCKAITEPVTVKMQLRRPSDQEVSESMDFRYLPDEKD
T3 sequence 2: T1 sequence

Chain of p50p50 homodimer (P19838 7-356): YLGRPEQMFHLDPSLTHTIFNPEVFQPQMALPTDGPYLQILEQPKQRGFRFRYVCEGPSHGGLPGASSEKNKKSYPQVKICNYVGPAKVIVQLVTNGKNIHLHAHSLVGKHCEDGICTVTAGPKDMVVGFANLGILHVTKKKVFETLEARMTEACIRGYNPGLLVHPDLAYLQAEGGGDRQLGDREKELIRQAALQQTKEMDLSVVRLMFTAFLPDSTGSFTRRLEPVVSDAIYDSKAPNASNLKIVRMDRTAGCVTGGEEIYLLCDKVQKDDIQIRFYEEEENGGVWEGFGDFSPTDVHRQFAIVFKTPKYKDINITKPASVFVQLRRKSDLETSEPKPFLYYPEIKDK
Chain of RELA (p65) subunit of heterodimer;p50 subunit (Q04206 1-307, chain 1 of 2): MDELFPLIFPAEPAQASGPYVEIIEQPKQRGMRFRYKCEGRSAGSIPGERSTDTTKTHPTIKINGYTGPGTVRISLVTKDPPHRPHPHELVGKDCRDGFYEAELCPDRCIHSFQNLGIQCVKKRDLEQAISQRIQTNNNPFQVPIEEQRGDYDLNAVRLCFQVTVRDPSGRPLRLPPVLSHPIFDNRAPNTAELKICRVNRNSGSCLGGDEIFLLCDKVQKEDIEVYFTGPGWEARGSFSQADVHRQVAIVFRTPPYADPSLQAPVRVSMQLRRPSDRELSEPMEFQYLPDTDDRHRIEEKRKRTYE
Chain of RELA (p65) subunit of heterodimer;p50 subunit (P19838 7-356, chain 2 of 2): as the sequence (P19838 7-356) above
Chain of RELARELA (p65 homodimer) (Q04206 1-307): as the sequence (Q04206 1-307, chain 1 of 2) above

In the case of AAATACGCCCT, the binding signal with RELARELA (p65 homodimer) is 0.0178 z-score; in the assay with p50p50 homodimer, -0.886 z-score; with p52p52 homodimer it was -0.502 z-score; in assay [1], -0.594 z-score; in [2], -0.758 z-score; in the assay with RELB subunit;p50 subunit, -1.09 z-score. The binding signal with RELB subunit;p52 subunit is -0.751 z-score; in assay [3], -0.684 z-score; in [4] it was -0.592 z-score.
On to CAGGATATCCC, for which the binding signal is 0.644 z-score with RELARELA (p65 homodimer); -0.266 z-score with p50p50 homodimer; -0.111 z-score in the assay with p52p52 homodimer; -0.14 z-score in assay [1]; -0.0926 z-score in assay [2]; -0.231 z-score with RELB subunit;p50 subunit. For the same sequence, the figures for the binding signal (with RELB subunit;p52 subunit; in assay [3]; in assay [4]) were -0.211 z-score, -0.116 z-score and -0.032 z-score, respectively.
As to CAGAGCTCCCC, the binding signal with RELARELA (p65 homodimer) was -0.432 z-score; in the assay with p50p50 homodimer, -0.0564 z-score; with p52p52 homodimer, -0.163 z-score; in assay [1], 0.0392 z-score; in assay [2], -0.211 z-score; with RELB subunit;p50 subunit, 0.161 z-score. Also, the binding signal was -0.0377 z-score in the assay with RELB subunit;p52 subunit, 0.0629 z-score in [3] and -0.215 z-score in assay [4].
In the case of GAGTATCCCCT, the binding signal in the assay with RELARELA (p65 homodimer) stood at 0.0376 z-score; with p50p50 homodimer, 1.26 z-score; in the assay with p52p52 homodimer, 1.26 z-score; in [1], 1.29 z-score; in [2] it was 1.26 z-score; in the assay with RELB subunit;p50 subunit, 1.28 z-score. In addition, the binding signal came out at 1.35 z-score in the assay with RELB subunit;p52 subunit, 0.928 z-score in assay [3] and 0.943 z-score in assay [4].
Take AGGAGTGTCCC: the binding signal with RELARELA (p65 homodimer) was determined as 1.3 z-score; with p50p50 homodimer, 0.0859 z-score; with p52p52 homodimer, 0.362 z-score; in assay [1] it was 0.736 z-score; in [2], 0.372 z-score; with RELB subunit;p50 subunit, 0.333 z-score. Further, the figures for the binding signal (with RELB subunit;p52 subunit; in assay [3]; in assay [4]) were 0.321 z-score, 0.586 z-score and 0.486 z-score, respectively.
As for AAATGCTTCCC, the binding signal with RELARELA (p65 homodimer) was 0.511 z-score; in the assay with p50p50 homodimer, -0.412 z-score; with p52p52 homodimer it was -0.425 z-score; in [1] it was -0.0858 z-score; in assay [2], -0.314 z-score; with RELB subunit;p50 subunit, -0.27 z-score. The binding signal with RELB subunit;p52 subunit is -0.535 z-score; in [3], 0.16 z-score; in assay [4], -0.384 z-score.
Take CGGTTCCCCCC: the binding signal with RELARELA (p65 homodimer) worked out at 0.357 z-score; in the assay with p50p50 homodimer, 1.52 z-score; with p52p52 homodimer, 1.57 z-score; in assay [1], 2.24 z-score; in assay [2], 1.89 z-score; with RELB subunit;p50 subunit, 2.3 z-score. Besides, the binding signal with RELB subunit;p52 subunit was 2.23 z-score; in [3], 1.85 z-score; in [4], 1.73 z-score.
Consider GGAGTGGCCCT, for which the binding signal with RELARELA (p65 homodimer) was -0.154 z-score; with p50p50 homodimer, -1.1 z-score; with p52p52 homodimer it was -0.562 z-score; in assay [1], -0.155 z-score; in assay [2], -0.329 z-score; in the assay with RELB subunit;p50 subunit, -0.631 z-score. Further, the binding signal in the assay with RELB subunit;p52 subunit was -0.334 z-score; in [3] it was -0.305 z-score; in assay [4] it was -0.0519 z-score.
As to GGAAACTCCCC, the binding signal with RELARELA (p65 homodimer) is 3.23 z-score; with p50p50 homodimer, 1.08 z-score; with p52p52 homodimer, 2.01 z-score; in assay [1] it was 2.39 z-score; in assay [2] it was 2.23 z-score; in the assay with RELB subunit;p50 subunit, 1.32 z-score. Also, the binding signal in the assay with RELB subunit;p52 subunit came out at 2.1 z-score; in assay [3], 2.15 z-score; in assay [4], 2.63 z-score.
As to GGGGTGATCCC, the binding signal with RELARELA (p65 homodimer) was found to be 0.248 z-score; with p50p50 homodimer, 0.402 z-score; with p52p52 homodimer, 1.59 z-score; in assay [1], 0.62 z-score; in [2], 1.16 z-score; in the assay with RELB subunit;p50 subunit it was 0.387 z-score. For the same sequence, the figures for the binding signal (in the assay with RELB subunit;p52 subunit; in assay [3]; in assay [4]) were 0.685 z-score, 0.527 z-score and 0.91 z-score, respectively.
Take GGGGGGCCCCT: the binding signal with RELARELA (p65 homodimer) was 0.434 z-score; in the assay with p50p50 homodimer, 0.995 z-score; with p52p52 homodimer, 1.67 z-score; in assay [1], 1.67 z-score; in assay [2] it was 1.86 z-score; with RELB subunit;p50 subunit, 1.23 z-score. Also, the binding signal in the assay with RELB subunit;p52 subunit was determined as 1.45 z-score; in assay [3] it was 1.22 z-score; in assay [4], 1.71 z-score.
Consider GGAGGCGCCCC, for which the binding signal in the assay with RELARELA (p65 homodimer) was -0.259 z-score; with p50p50 homodimer, -0.0933 z-score; with p52p52 homodimer, -0.0824 z-score; in assay [1], -0.062 z-score; in assay [2], 0.0158 z-score; in the assay with RELB subunit;p50 subunit it was 0 z-score. The binding signal with RELB subunit;p52 subunit is 0.214 z-score; in assay [3], -0.156 z-score; in assay [4], -0.0409 z-score.
With GAGATTTTCCT, the binding signal with RELARELA (p65 homodimer) was 1.17 z-score; with p50p50 homodimer, -0.538 z-score; in the assay with p52p52 homodimer, -0.404 z-score; in assay [1], -0.116 z-score; in [2], -0.119 z-score; in the assay with RELB subunit;p50 subunit it was -0.659 z-score. Besides, the values for the binding signal (in the assay with RELB subunit;p52 subunit; in assay [3]; in assay [4]) were -0.507 z-score, 0.14 z-score and 0.077 z-score, respectively.
CGAGATACCCC: the binding signal in the assay with RELARELA (p65 homodimer) is -0.193 z-score; in the assay with p50p50 homodimer, 0.305 z-score; with p52p52 homodimer, 0.114 z-score; in assay [1], 0.439 z-score; in assay [2], 0.228 z-score; with RELB subunit;p50 subunit, 0.539 z-score. Moreover, the binding signal with RELB subunit;p52 subunit came to 0.921 z-score; in [3], 0.515 z-score; in [4] it was 0.344 z-score.
For AAATGTATCCT, the binding signal with RELARELA (p65 homodimer) is -0.258 z-score; in the assay with p50p50 homodimer, -1.3 z-score; with p52p52 homodimer, -0.661 z-score; in [1], -0.932 z-score; in assay [2] it was -0.782 z-score; with RELB subunit;p50 subunit, -0.907 z-score. Besides, the binding signal is -0.763 z-score in the assay with RELB subunit;p52 subunit, -1.32 z-score in assay [3] and -0.746 z-score in [4].
